Test results as given in PMC7862700, “An all-to-all approach to the identification of sequence-specific readers for epigenetic DNA modifications on cytosine”.

What was measured:
Experiment in all cases: DAPPL (digital affinity profiling via proximity ligation, sequencing); 10 mM Tris-HCl pH 7.5, 50 mM NaCl, 1 mM DTT, 4% glycerol, room temperature, 30 min; GST-TFs on glutathione beads, 16-mer random dsDNA library, 0.1% formaldehyde crosslink after washing; high values mean tight binding
Settings in all cases: protein: recombinant; tags: N-terminal GST; dsDNA, one strand shown
FLI1 = molecular target: T1, FLI1 (Homo sapiens, UniProt Q01543 1-452)
T1 sequence: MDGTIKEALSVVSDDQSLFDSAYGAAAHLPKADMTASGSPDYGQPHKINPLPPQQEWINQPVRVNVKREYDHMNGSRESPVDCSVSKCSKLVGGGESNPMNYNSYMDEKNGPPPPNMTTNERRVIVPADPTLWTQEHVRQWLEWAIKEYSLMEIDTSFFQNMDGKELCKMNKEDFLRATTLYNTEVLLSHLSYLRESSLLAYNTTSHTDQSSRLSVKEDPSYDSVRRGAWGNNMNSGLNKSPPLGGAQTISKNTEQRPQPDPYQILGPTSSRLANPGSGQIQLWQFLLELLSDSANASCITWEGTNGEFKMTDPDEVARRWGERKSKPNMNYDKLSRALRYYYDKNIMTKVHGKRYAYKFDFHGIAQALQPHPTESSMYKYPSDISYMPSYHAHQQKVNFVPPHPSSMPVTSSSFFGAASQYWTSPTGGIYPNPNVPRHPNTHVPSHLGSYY
Method in brief: (§1)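 Human transcription factors were made in yeast as GST fusions, captured on glutathione beads and barcoded with DNA. With a tag-only sample included, the pool was incubated with 200 nmole of a random double-stranded 16-mer DNA library in Tris/NaCl/DTT/glycerol buffer at room temperature for 30 min, then crosslinked with 0.1% formaldehyde after washing, ligated by proximity, amplified and sequenced. For binding signal, each hexamer's read frequency for a factor is divided by its frequency for the tag-only sample.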

ELK1 = molecular target: T2, ELK1 (Homo sapiens, UniProt P19419 1-428)
T2 sequence: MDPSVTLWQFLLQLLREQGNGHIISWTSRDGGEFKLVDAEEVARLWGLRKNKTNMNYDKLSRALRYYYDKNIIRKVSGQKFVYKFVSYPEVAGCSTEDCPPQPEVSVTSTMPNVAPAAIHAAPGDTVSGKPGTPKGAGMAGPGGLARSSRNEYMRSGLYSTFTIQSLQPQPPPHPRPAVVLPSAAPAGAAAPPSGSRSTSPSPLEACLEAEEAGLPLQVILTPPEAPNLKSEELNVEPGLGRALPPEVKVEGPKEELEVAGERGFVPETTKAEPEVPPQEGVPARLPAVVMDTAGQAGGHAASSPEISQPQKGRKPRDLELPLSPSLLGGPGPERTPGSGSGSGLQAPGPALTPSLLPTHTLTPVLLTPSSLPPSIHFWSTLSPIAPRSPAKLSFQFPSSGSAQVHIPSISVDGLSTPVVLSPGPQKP
Method in brief: as §1

GABPA = molecular target: T3, GABPA (Homo sapiens, UniProt Q06546 1-454)
T3 sequence: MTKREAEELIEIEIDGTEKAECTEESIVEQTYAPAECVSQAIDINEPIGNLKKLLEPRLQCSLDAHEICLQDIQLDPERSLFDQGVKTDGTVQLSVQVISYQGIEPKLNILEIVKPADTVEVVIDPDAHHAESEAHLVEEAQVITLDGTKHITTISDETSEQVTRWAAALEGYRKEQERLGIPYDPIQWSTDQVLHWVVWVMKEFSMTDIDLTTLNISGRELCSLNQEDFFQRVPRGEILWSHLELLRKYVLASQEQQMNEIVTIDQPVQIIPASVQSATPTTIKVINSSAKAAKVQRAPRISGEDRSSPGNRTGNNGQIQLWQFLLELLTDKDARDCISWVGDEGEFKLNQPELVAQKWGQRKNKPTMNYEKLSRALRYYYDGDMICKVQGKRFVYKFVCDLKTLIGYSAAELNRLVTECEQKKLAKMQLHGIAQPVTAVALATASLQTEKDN
Method in brief: as §1

ERG = molecular target: T4, ERG (Homo sapiens, UniProt P11308 1-479)
T4 sequence: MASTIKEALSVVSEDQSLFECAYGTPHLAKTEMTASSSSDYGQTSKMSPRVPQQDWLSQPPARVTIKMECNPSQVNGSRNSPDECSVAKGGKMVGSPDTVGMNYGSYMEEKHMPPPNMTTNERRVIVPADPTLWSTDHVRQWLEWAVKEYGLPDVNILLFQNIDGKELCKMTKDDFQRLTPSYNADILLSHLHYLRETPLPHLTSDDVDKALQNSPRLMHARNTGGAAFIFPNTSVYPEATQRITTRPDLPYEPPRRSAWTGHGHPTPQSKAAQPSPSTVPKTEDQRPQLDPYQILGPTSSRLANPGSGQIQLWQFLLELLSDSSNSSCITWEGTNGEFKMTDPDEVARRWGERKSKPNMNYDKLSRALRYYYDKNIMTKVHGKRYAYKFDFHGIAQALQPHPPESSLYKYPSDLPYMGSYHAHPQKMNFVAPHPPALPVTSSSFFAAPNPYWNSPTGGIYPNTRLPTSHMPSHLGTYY
Method in brief: as §1

ELF1 = ELF1 (Homo sapiens, UniProt P32519 1-619)
Method in brief: as §1

EHF = molecular target: T5, EHF (Homo sapiens, UniProt Q9NZC4 1-300)
T5 sequence: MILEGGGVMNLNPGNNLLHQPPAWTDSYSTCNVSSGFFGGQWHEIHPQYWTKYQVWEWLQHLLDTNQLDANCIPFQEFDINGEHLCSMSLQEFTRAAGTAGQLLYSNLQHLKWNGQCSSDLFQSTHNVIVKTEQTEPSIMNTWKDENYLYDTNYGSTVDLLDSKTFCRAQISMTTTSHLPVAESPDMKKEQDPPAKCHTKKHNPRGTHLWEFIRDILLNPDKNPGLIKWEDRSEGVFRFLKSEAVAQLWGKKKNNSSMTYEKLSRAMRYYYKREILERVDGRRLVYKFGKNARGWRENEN
Method in brief: as §1

SPI1 = SPI1 (Homo sapiens, UniProt P17947 1-270)
Method in brief: as §1

SPIB = SPIB (Homo sapiens, UniProt Q01892 1-262)
Method in brief: as §1

ELK3 = molecular target: T6, ELK3 (Homo sapiens, UniProt P41970 1-407)
T6 sequence: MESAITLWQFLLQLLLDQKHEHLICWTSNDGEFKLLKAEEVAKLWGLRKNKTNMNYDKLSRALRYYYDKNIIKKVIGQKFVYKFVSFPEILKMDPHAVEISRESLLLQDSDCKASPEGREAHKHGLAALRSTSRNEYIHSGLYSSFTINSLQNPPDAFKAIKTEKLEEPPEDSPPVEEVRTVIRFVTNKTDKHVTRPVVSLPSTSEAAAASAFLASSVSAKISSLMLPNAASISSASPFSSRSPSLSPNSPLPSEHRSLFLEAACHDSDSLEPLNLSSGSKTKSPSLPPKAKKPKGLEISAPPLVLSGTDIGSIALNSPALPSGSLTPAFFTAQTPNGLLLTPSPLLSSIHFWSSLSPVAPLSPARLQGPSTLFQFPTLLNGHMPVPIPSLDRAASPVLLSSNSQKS
Method in brief: as §1

Chain of SPIB (Q01892 whole entry): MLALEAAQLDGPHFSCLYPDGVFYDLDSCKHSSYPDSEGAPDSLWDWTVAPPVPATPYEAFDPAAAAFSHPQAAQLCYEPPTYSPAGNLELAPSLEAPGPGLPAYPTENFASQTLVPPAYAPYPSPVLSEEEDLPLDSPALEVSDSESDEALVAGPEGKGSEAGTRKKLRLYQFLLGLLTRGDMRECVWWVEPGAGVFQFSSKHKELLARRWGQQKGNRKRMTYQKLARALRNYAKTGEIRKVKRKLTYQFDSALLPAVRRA
Chain of ELF1 (P32519 whole entry): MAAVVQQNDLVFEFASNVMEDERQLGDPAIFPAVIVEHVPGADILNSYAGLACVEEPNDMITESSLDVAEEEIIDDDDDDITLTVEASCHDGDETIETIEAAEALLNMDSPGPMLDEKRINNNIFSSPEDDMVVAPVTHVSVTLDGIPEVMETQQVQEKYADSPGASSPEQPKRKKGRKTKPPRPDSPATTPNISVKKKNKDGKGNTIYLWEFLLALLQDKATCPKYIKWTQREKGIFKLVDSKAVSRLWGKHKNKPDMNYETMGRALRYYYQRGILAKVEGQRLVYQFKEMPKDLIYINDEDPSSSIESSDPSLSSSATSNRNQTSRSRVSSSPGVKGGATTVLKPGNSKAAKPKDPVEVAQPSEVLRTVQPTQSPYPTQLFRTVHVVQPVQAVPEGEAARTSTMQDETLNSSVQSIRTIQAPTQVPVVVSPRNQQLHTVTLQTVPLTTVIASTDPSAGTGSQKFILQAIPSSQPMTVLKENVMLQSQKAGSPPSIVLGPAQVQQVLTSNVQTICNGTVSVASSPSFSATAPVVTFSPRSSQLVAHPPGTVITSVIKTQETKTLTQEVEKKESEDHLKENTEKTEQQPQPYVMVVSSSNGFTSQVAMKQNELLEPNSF

CTACAA
binding signal (FLI1): 1.17 fold enrichment (6-mer frequency, TF over GST control) | binding signal (ELK1): 1.13 fold enrichment (6-mer frequency, TF over GST control) | binding signal (GABPA): 1.2 fold enrichment (6-mer frequency, TF over GST control) | binding signal (ERG): 1.08 fold enrichment (6-mer frequency, TF over GST control) | binding signal (ELF1): 1.13 fold enrichment (6-mer frequency, TF over GST control) | binding signal (EHF): 1.14 fold enrichment (6-mer frequency, TF over GST control) | binding signal (SPI1): 1.09 fold enrichment (6-mer frequency, TF over GST control) | binding signal (SPIB): 1.15 fold enrichment (6-mer frequency, TF over GST control) | binding signal (ELK3): 1.03 fold enrichment (6-mer frequency, TF over GST control)
